Source: PubChem BioAssay
Most compounds without a hit are left out; they make up all but 27% or so of the library.
CYP2C9 inhib = inhibitors of human CYP2C9; P11712; CYP2C9 Supersomes, luciferin-H conversion, luminescence; inhibition, % at 5 µM; 96,000 tested, 20% active; AID 777;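 active = blocking of liver enzyme CYP2C9 beyond about 50% at 5 µM, limit read from the data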
Cav3 T inh = human Cav3.2 channel inhibition, primary screen; O95180; Cav3.2-expressing cells, Fluo-4 calcium fluorescence FDSS; active compounds read low; B-score at 10 µM; 100,000 tested, 4% active; AID 449739;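 active = single-dose well whose peak fluorescence ratio is a statistical outlier from its plate by either plate-standardised score or position-corrected B-score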
CYP2C19 act = increases human CYP2C19 enzyme activity. activation factor at 5 µM. 96,000 tested, under 10 active. AID 1025. P33261. recombinant CYP2C19, luciferin-H EGE luminescence; active compounds read high; 0 = fully inhibited enzyme, 1 = untreated enzyme;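 active = activation factor of at least 2 at 5 µM in the primary screen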;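 also: 0 = wells with 2.5 mM tranylcypromine and 1 = vehicle-only wells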
Target sequence (P33261 whole entry, looked up): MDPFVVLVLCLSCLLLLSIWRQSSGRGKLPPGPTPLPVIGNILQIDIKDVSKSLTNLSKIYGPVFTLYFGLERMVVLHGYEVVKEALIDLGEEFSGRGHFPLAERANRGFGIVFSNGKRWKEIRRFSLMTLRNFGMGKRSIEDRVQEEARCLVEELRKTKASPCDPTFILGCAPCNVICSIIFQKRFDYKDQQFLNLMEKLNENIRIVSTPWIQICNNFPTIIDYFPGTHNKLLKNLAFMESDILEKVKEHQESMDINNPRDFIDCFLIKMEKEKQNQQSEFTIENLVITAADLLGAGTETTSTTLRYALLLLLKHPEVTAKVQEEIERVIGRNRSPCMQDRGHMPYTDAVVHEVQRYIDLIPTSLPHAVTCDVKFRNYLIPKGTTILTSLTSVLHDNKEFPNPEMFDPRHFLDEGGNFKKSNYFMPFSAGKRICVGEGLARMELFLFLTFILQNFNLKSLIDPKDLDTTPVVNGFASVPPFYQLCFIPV
CYP2C19 inhib = blocks human cytochrome P450 2C19; inhibition, % at 5 µM; AID 778; 96,000 tested, 21% active; CYP2C19 Supersomes, luciferin-H EGE luminescence, 30 min;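 active = CYP2C19 inhibition above a set limit at 5 µM in the primary screen, cut at about 50% in these data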;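 also: plate controls were negative control wells for no effect and 2.5 mM tranylcypromine positive control for full effect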
CYP2C9 act = CYP2C9 (human) activation. AID 1024. recombinant CYP2C9, luciferin-H conversion, luminescence; active compounds read high; factor 1 = untreated enzyme, 0 = blocked. activation factor at 5 µM. 96,000 tested, 1.4% active;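 active = activation factor of 2 or more for CYP2C9 at a 5 µM dose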;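 also: 0 = sulfaphenazole-blocked wells and 1 = vehicle-only wells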
The depositor's hits bear a star; . = no result shown.

SMILES	CYP2C9 inhib	Cav3 T inh	CYP2C19 act	CYP2C19 inhib	CYP2C9 act
CCC1(C)CC(C(CC(=O)O)c2ccc(C)cc2)CCO1 (stereo unspecified)	49	1.9	0.7	29	0.5
COc1ccc(CNC(=O)C(c2ccc(C)o2)N(Cc2cccs2)C(=O)Cc2cccs2)cc1 (stereo unspecified)	.	-7.6*	.	.	.
COC(=O)C1=C(C(=O)OC)SC(=C2C(=S)C(C)(C)N(C(=O)CC(C)C)c3ccccc32)S1	29	-4.2	0.3	70*	0.7
COc1ccc(OC)c(C2SCCN2S(=O)(=O)c2cccc(C(F)(F)F)c2)c1 (stereo unspecified)	53*	-2.7	0.1	91*	0.5
Cc1csc(SCc2nnc(-c3ccccc3Br)o2)n1	42	-0.56	0.4	60*	0.6
CCOC(=O)CSC1=C(C#N)C(C)C2=C(CCCC2=O)N1 (stereo unspecified)	-3	0.026	0.1	94*	1
CCCCn1c(SCC(=O)Nc2cc(NC(=O)c3ccco3)ccc2C)nc2ccccc2c1=O	75*	-2.4	0.3	72*	0.3
CCCn1c(SCC(=O)NC(C)(C)C)nnc1C(C)C	-15	-0.09	1.1	-7	1.2
COc1cc(C)c(C(C)C)cc1S(=O)(=O)n1cnc(C)c1	-8	-4.8*	0.8	17	1.1
CCSc1nnc(N2C(=O)CC(c3ccsc3)C3=C2CC(C)(C)CC3=O)s1 (stereo unspecified)	14	-1.2	0.6	40	0.9
Cc1ccc(CN(Cc2cc3cccc(C)c3[nH]c2=O)C(=O)N(C)C)cc1	14	-0.28	0.5	52*	0.9
O=C(N/N=C\c1cn(-c2ccccc2)nc1-c1ccccc1)c1ccc(Br)o1	57*	.	0.7	28	0.4
CN1C(=O)/C(=C/c2ccccc2OCc2cccc(F)c2)NC1=S	65*	0.11	1	-2	0.3
CCOC(=O)C1CCCN(c2nc3ccccc3nc2C(C#N)C(=O)OCC)C1 (stereo unspecified)	96*	-1.1	0.1	93*	0
CCOC(=O)C1CCN(C(=O)Cc2ccc(OC)c(OC)c2)CC1	-16	-0.19	0.8	23	1.2
COC(=O)c1cc(-c2c(C)nn(-c3ccccc3)c2C)n[nH]1	-5	0.47	1.1	-5	1
CCCn1c(SCC(=O)N2c3ccc(F)cc3CCC2C)nnc1-c1ccccn1 (stereo unspecified)	.	-1.2	.	.	.
CCOC(=O)c1c(C)[nH]c(C(=O)COC(=O)c2cnc(C)cn2)c1C	22	0.87	0.7	28	0.8
CS(=O)(=O)N(Cc1nnc(-c2cccs2)o1)c1ccc(Cl)cc1F	88*	-0.3	0	99*	0.1
O=C(NCc1ccco1)c1ccc2c(=O)n(CCC3=CCCCC3)c(=O)[nH]c2c1	43	0.1	0.9	13	0.6
CC(C)Nc1nc(Oc2ccc(Cl)cc2)cc(C(F)(F)F)n1	36	-0.053	0.8	22	0.6
O=C1C=C(NCc2ccccc2)C2(CCCCC2)O1	12	0.87	0.3	70*	0.9
COC(=O)c1cc(NC(=O)Cc2ccc(OC)c(OC)c2)cc(C(=O)OC)c1	82*	0.85	0.9	12	0.2
COc1ccc(S(=O)(=O)N2CCN(CC(=O)Nc3cc(OC)cc(OC)c3)CC2)cc1	-21	.	0.8	15	1.2
CC(C)(C)c1nn(-c2ccccc2)c2[nH]c(=O)c(CNCc3ccco3)cc12	62*	0.23	0.7	28	0.4
SMILES	CYP2C9 inhib	Cav3 T inh	CYP2C19 act	CYP2C19 inhib	CYP2C9 act
CCCOC(=O)c1ccc(-c2c(C)noc2-c2ccc(OC)cc2O)o1	92*	-4.4*	0.2	81*	0.1
CCOC(=O)CCn1nc(-c2ccc(Cl)cc2)cc1N	38	0.28	0.2	79*	0.6
CC(C)(O)c1nnn(-c2ccccc2)c1C(F)(F)F	-10	-0.034	0.3	75*	1.1
Cn1c(C(C#N)C(=O)c2sc3ccccc3c2Cl)nc2ccccc21 (stereo unspecified)	71*	-0.8	0.8	22	0.3
Cc1c(C(=O)OCC(C)C)[nH]c2c1C(=O)CC(c1ccco1)C2 (stereo unspecified)	38	-1.5	0.9	10	0.6
COc1ccccc1CN(Cc1nc2ccccc2c(=O)[nH]1)C(=O)Nc1ccccc1C	73*	-5.9*	0.1	89*	0.3
CCCOc1ccc(N2C(=O)CC(N(O)c3ccccc3)C2=O)cc1 (stereo unspecified)	6	0.5	0.9	11	0.9
Cc1ccc(-n2ncc3c(=O)[nH]c(SCC(=O)N4CCN(c5ccccc5)CC4)nc32)cc1	.	-0.41	.	.	.
CCCn1nnc(NC(=O)c2sc3ccccc3c2Cl)n1	-7	0.12	0.4	61*	1.1
CCOC(=O)c1nnn(-c2nonc2N)c1C	-11	-0.67	0.8	15	1.1
Cn1c(=O)[nH]c(=O)c2c1nc(Br)n2CCSc1nc2ccccc2o1	23	-0.77	0.8	24	0.8
